Among the test systems are NCI-H23 lung; NCI-H226 lung; HOP-62 NSCLC; NCI-H460 lung; HOP-92 NSCLC; NCI-H522 lung; A549/ATCC NSCLC; 786-0 renal; COLO 205 colon; NCI-H322M lung.
Assay in all cases: NCI-60 one-dose screen, 48 h (100 = growth as untreated, 0 = no growth, -100 = all killed)
What all share (settings): 10 µM unless noted

These results are taken from PubChem BioAssay (NCI).

About 83,000 compounds went through this panel and 20% of them were active in at least one assay; those are over-represented in the sample as a whole.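 Interpretation: 100, growth as untreated; towards 0, rising growth inhibition; 0, no net growth; 0 to -100, cell death. Compounds scoring below 10 were considered active.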 A number with no mark means an inactive call. The source made the active and inactive calls.

`O=C(Nc1cccc([N+](=O)[O-])c1)Nc1cccc([N+](=O)[O-])c1`: the growth in the assay with NCI-H23 lung is 28.3%; in the assay with NCI-H226 lung, 53%; in the assay with HOP-62 NSCLC, 88.2%; in the assay with NCI-H460 lung, 35.2%; with HOP-92 NSCLC, 2.97% (active); in the assay on NCI-H522 lung, 10.1%. For the same compound, the values for the growth with A549/ATCC NSCLC, with 786-0 renal and in the assay with COLO 205 colon were 60.5%, 71.7% and 59.1%, respectively.

Regarding `O=C(Nc1ccc(-n2cc(-c3ccncc3)c(-c3ccc(O)c(Cl)c3)n2)cc1)c1cc(Cl)cc(Cl)c1`, the growth in the assay with NCI-H23 lung is 59.2%; in the assay on NCI-H226 lung, 89.1%; in the assay on HOP-62 NSCLC it was 45.5%; with NCI-H460 lung, 22.3%; in the assay with HOP-92 NSCLC, 42%; with NCI-H522 lung, 22%. For the same compound, the growth in the assay on A549/ATCC NSCLC was 35.9%; with 786-0 renal it was -42.1% (active); in the assay on COLO 205 colon, 91.1%.

As for `COc1cccc(C2CC(c3cc(OC)c(OC)c(OC)c3)=NN2)c1` (stereo unspecified), the growth was 89.6% with NCI-H23 lung; 91.7% in the assay on NCI-H226 lung; 83% in the assay with HOP-62 NSCLC; 93.7% in the assay with NCI-H460 lung; 80% in the assay with HOP-92 NSCLC; 80.3% in the assay on NCI-H522 lung. Besides, the growth is 84.4% with A549/ATCC NSCLC, 86.9% in the assay with 786-0 renal and 106% with COLO 205 colon.

For `COc1ccc(Cl)cc1NC(=O)c1cc2c([nH]1)-c1nc(NC(=O)C(C)(C)C)sc1CC2`, the growth was 57.8% in the assay on NCI-H23 lung; 57.7% with NCI-H226 lung; 61.7% with HOP-62 NSCLC; 18.3% in the assay on NCI-H460 lung; 51.4% in the assay with HOP-92 NSCLC; 38% with NCI-H522 lung. Further, the values for the growth with A549/ATCC NSCLC, with 786-0 renal and in the assay on COLO 205 colon were 60.6%, 93.2% and 78.1%, respectively.

Take `O=C(CSc1nnc(-c2ccccc2)o1)Nc1ccc(C(=O)/C=C/c2ccccc2)cc1`: the growth in the assay on NCI-H226 lung was 85.4%; in the assay on NCI-H322M lung it was 71.1%; in the assay with HOP-62 NSCLC, 72.4%; in the assay with NCI-H460 lung, 48.4%; in the assay on HOP-92 NSCLC, 60.6%; with NCI-H522 lung, 65.2%. The growth was 60.3% in the assay with A549/ATCC NSCLC, 84.8% with 786-0 renal and 79.2% in the assay with COLO 205 colon.

With `CN(C)CCCOc1c(Br)cc(/C=C/C(=O)N(C)CCc2cc(Br)c(OCCCN(C)C)c(Br)c2)cc1Br`, the growth in the assay on NCI-H226 lung is 95.7%; in the assay with NCI-H322M lung, 59.5%; with HOP-62 NSCLC, 82.3%; in the assay on NCI-H460 lung it was 23.1%; with HOP-92 NSCLC, 48.7%; in the assay with NCI-H522 lung, 13.5%. The growth with A549/ATCC NSCLC is 41.5%; in the assay with 786-0 renal it was 63.7%; in the assay with COLO 205 colon, 39.3%.

For the compound `CC12CCC3C(CCC4CC(O)CCC43C)C1C/C(=C/O)C(=O)O2` (stereo unspecified), the growth is 96.6% in the assay with NCI-H226 lung; 107% in the assay on NCI-H322M lung; 99.1% in the assay on HOP-62 NSCLC; 110% with NCI-H460 lung; 99.6% in the assay on HOP-92 NSCLC; 84.2% with NCI-H522 lung. Besides, the figures for the growth with A549/ATCC NSCLC, with 786-0 renal and in the assay on COLO 205 colon were 100%, 111% and 105%, respectively.

As for `COc1ccc(-c2nnc(SCC(=O)Nc3ccc(C(=O)/C=C/c4ccc(Cl)cc4)cc3)o2)cc1OC`, the growth with NCI-H226 lung is 85.7%; with NCI-H322M lung, 87.4%; in the assay with HOP-62 NSCLC it was 71.8%; in the assay with NCI-H460 lung, 70%; in the assay with HOP-92 NSCLC, 29.7%; with NCI-H522 lung it was 16.7%. The growth with A549/ATCC NSCLC was 90.7%; in the assay with 786-0 renal, 70.8%; in the assay on COLO 205 colon it was 116%.

Turning to `OC[C@@H](O)C(O[C@@H]1O[C@H](CO)[C@H](O)[C@H](O)[C@H]1O)[C@H](O)[C@@H](O)CO` (stereo partly specified), the growth was 103% in the assay on NCI-H226 lung; 96% with NCI-H322M lung; 96.7% in the assay on HOP-62 NSCLC; 108% in the assay on NCI-H460 lung; 82.1% in the assay on HOP-92 NSCLC; 95.7% with NCI-H522 lung. Moreover, the growth is 110% with A549/ATCC NSCLC, 106% in the assay on 786-0 renal and 110% in the assay with COLO 205 colon.

In the case of `CC(=O)Nc1ccc([I+]c2ccc([N+](=O)[O-])cc2)cc1`, the growth was 79.9% in the assay with NCI-H226 lung; 94.8% in the assay on NCI-H322M lung; 96.4% in the assay on HOP-62 NSCLC; 104% in the assay on NCI-H460 lung; 90.5% with HOP-92 NSCLC; 46.5% in the assay with NCI-H522 lung. In addition, the growth in the assay on A549/ATCC NSCLC is 98.9%; in the assay with 786-0 renal, 98.3%; with COLO 205 colon it was 63.4%.

For `CCc1c(C)c2cc3nc(NCc4ccccc4)oc3c(C)c2oc1=O`, the growth in the assay with NCI-H226 lung was 88.1%; in the assay on NCI-H322M lung, 70.2%; with HOP-62 NSCLC, 73.7%; with NCI-H460 lung it was 60.3%; with HOP-92 NSCLC, 78.1%; with NCI-H522 lung it was 45.5%. Also, the growth was 78.6% in the assay on A549/ATCC NSCLC, 44.4% with 786-0 renal and 114% in the assay on COLO 205 colon.

Turning to `O=C(N/N=C/c1ccccc1O)c1ccccc1O`, the growth in the assay on NCI-H226 lung was 67%; in the assay with NCI-H322M lung, 32.6%; in the assay with HOP-62 NSCLC, 42.1%; in the assay with NCI-H460 lung, 13.2%; in the assay with HOP-92 NSCLC, 56.5%; in the assay on NCI-H522 lung it was 6.88% (active). The growth in the assay on A549/ATCC NSCLC was 45.4%; with 786-0 renal it was 25.8%; with COLO 205 colon it was 55.5%.

For the compound `CCc1ccc(C2=C/C(=C/c3ccc(Cl)cc3)C(=O)N2CCc2ccc(S(N)(=O)=O)cc2)cc1`, the growth in the assay with NCI-H226 lung was 29.2%; in the assay on NCI-H322M lung, 54.3%; in the assay with HOP-62 NSCLC, 34.1%; in the assay with NCI-H460 lung it was 2.69% (active); with HOP-92 NSCLC, 15.1%; with NCI-H522 lung, 5.98% (active). In addition, the growth with A549/ATCC NSCLC is 13.7%; in the assay on 786-0 renal it was 40%; in the assay on COLO 205 colon, -35.4% (active).

Take `O=S(c1ccccc1)c1ccc2nnnn2n1` (stereo unspecified): the growth with NCI-H226 lung was 103%; with NCI-H322M lung it was 98.7%; in the assay on HOP-62 NSCLC, 108%; in the assay with NCI-H460 lung, 103%; with HOP-92 NSCLC, 101%; in the assay with NCI-H522 lung, -17.6% (active). Also, the growth in the assay on A549/ATCC NSCLC was 99.9%; in the assay with 786-0 renal it was 104%; in the assay with COLO 205 colon it was 98%.
